Assay results as given in PubChem BioAssay (NCATS).
Inconclusive results are not listed. Unmarked numbers belong to inactive results. The call rests on the fitted dose curve; in most records, active means well fitted cell-killing curve with a large enough effect; inconclusive means small, poorly fitted or top-dose-only effect, or effect the other way; inactive means flat fitted curve, though single readings scatter. Where a SMILES comes first, the peptide text is derived from it. The star is where a group is joined. AFC = O=c1cc(C(F)(F)F)c2ccc(N*)cc2o1

test system: JEG-3; assay: Primary qHTS to identify gynecologic anti-cancer compounds using libraries of approved drugs and bioactive compounds (AID 1345084); settings: Gynecologic cancer cell panel viability, ATPlite luminescence, 48 h; series mostly up to 57.5 µM; activity change, negative = cytotoxicity: at the top concentration; further: nearly all actives have a fitted effect of over 55% in size
Method in brief: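 48 h compound exposure at 37 C, 5% CO2; five-point qHTS. ATPlite luminescence readout of cell ATP.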
On the % scale 0 is the no-effect control and ±100 the full control effect.

| Structure (SMILES) | activity change, negative = cytotoxicity |
| --- | --- |
| CCC(C)C(=O)O[C@H]1CCC=C2C=C[C@H](C)[C@H](CC[C@@H](O)C[C@@H](O)CC(=O)O)[C@H]21 (some centres undefined) | 12.6% [at 25.3 µM] |
| CC(=O)NC1C(OC(C)(C)C2CCC3(C)C=C(C4CCC5C4(C)CC(O)C4OC(C(C)(C)O)CCC45C)CCC3O2)OC(CO)C(O)C1O (centres undefined) | 14.6% [at 25.3 µM] |
| CC(=O)O[C@@H]1c2c3c(cc(O)c2C(=O)O[C@@H]1C)O[C@@]1(C)[C@@H](O)C[C@H]2C(C)(C)C(=O)C=C[C@]2(C)[C@@H]1C3 | 2.65% [at 25.3 µM] |
| COc1c(C)c(OCC(O)C(C)(C)O)cc2c1COC2=O (centres undefined) | -3.56% |
| CC(=O)CC1CCC(C(C)C(=O)OCC(O)CO)O1 (centres undefined) | 1.95% |
| O=C(O)COCCN1CCN([C@H](c2ccccc2)c2ccc(Cl)cc2)CC1 | 12% |
| Nc1nc2c(ncn2[C@@H]2O[C@@H]3COP(=O)(O)O[C@H]3[C@H]2O)c(=O)[nH]1 | 2.4% |
| CC1=C(C(=O)O)/C(=C/CO[C@@H]2O[C@H](COC(=O)/C=C/c3ccc(O)cc3)[C@@H](O)[C@H](O)[C@H]2O)C(O)C1 (some centres undefined) | 21.3% [at 25.3 µM] |
| Cc1cc(C)c2c(N)c(C(=O)NCc3ccc(Cl)cc3)sc2n1 | 2.28% |
| CC(=O)OC1C(O)C2C(C)C3=CC(=O)OC3(O)CC2C2(C)CCCC(C)(CO)C12 (centres undefined) | -6.52% [at 25.3 µM] |
| CC(C)C(NC(=O)c1ccc2ccccc2n1)C(=O)NC(CC(=O)O)C(=O)COc1c(F)cccc1F (centres undefined) | -0.486% |
| O=C(Nc1ccc(-c2ccncc2)cc1)N[C@H](CO)c1ccccc1 | -17.3% |
| CC1=CC2/C=C(\C)CC[C@@H](O)[C@@H](O)[C@@H]3O[C@@H]3C(=O)[C@]23C(=O)N[C@@H](CC(C)C)[C@@H]3[C@@H]1C (some centres undefined) | -3.92% [at 25.3 µM] |
| O=C(NCC(O)CO)c1ccncc1Nc1ccc(I)cc1F (centres undefined) | 5.58% |
| CC1(C)CC2=C3C=CC4C5(C)CCC(O)C(C)(C)C5CCC4(C)C3(C)CCC2(C)C(O)C1 (centres undefined) | 21.3% [at 25.3 µM] |
| COC(=O)C1=CO[C@@H](O[C@@H]2O[C@H](CO)[C@@H](O)[C@H](O)[C@H]2O)[C@H]2[C@@H]1CC(OC)O[C@@H]2C (some centres undefined) | 14.2% [at 25.3 µM] |
| C[C@@H]1O[C@@H](O[C@@H]2[C@@H](O[C@@H]3O[C@@H](C)[C@H](O[C@@H]4OC[C@H](O)[C@H](O[C@@H]5OC[C@@H](O)[C@H](O)[C@H]5O)[C@H]4O)[C@@H](O[C@@H]4OC[C@](O)(CO)[C@H]4O)[C@H]3O)[C@H](OC(=O)[C@]34CCC(C)(C)C[C@H]3C3=CCC5[C@@]6(C)C[C@H](O)[C@H](O[C@@H]7O[C@H](CO[C@@H]8OC[C@H](O)[C@H](O)[C@H]8O)[C@@H](O)[C@H](O)[C@H]7O)C(C)(C)C6CC[C@@]5(C)[C@]3(C)C[C@H]4O)OC[C@H]2O)[C@H](O)[C@H](O)[C@H]1O (some centres undefined) | -6.81% [at 6.55 µM] |
| C=C1CCCC2(C)CC3(OC)OC(=O)C(C)=C3CC12 (centres undefined) | 1.72% |
| CC(C)=CCC/C(C)=C/CCC1(C)Oc2c(c(O)cc3c2CN(C(CCC(=O)O)C(=O)O)C3=O)CC1O (centres undefined) | 11.2% [at 25.3 µM] |
| C=C(C(=O)O)C1CCC2(C)CCC(O)C(=C)C2C1 (centres undefined) | 1.75% |

| Structure (SMILES) | activity change, negative = cytotoxicity |
| --- | --- |
| CC12CCC3c4ccc(OC5OC(C(=O)O)C(O)C(O)C5O)cc4CCC3C1CCC2O (centres undefined) | 1.04% |
| CC(=O)N[C@@H](Cc1c[nH]c2ccccc12)C(=O)N[C@@H](CCC(=O)O)C(=O)N[C@@H](Cc1cnc[nH]1)C(=O)N[C@@H](CC(=O)O)C(=O)Nc1ccc2c(C(F)(F)F)cc(=O)oc2c1 (Ac-WEHD-{AFC}) | 6.18% [at 38.5 µM] |
| C[C@@H]1O[C@@H](O[C@H]2[C@@H](OC(=O)[C@]34CCC(C)(C)CC3C3=CCC5[C@@]6(C)C[C@H](O)[C@H](O[C@@H]7O[C@H](C(=O)O)[C@@H](O)[C@H](O)[C@H]7O)[C@@](C)(C(=O)O)C6CC[C@@]5(C)[C@]3(C)CC4)OC[C@H](O)[C@@H]2O)[C@H](O)[C@H](O)[C@H]1O[C@@H]1OC[C@@H](O)[C@H](O)[C@H]1O (some centres undefined) | 3.02% [at 11.6 µM] |
| CC12CCC(C(OC3OC(COC4OCC(O)(CO)C4O)C(O)C(O)C3O)C1)C(C)(C)O2 (centres undefined) | 8.81% [at 25.3 µM] |
| O=C(/C=C\c1ccc(O)cc1)N[C@@H](Cc1ccc(O)cc1)C(=O)O | 9.73% [at 38.5 µM] |
| O=C(O)c1cccc(S(=O)(=O)N2CCc3ccccc3C2)c1 | 2.2% |
| C[C@@H]1O[C@@H](O[C@H]2[C@H](O)[C@@H](O[C@@H]3O[C@H](CO)[C@@H](O)[C@H](O[C@@H]4O[C@H](CO)[C@@H](O)[C@H](O)[C@H]4O)[C@H]3O)[C@H](O[C@H]3CC[C@@]4(C)C(=CC[C@@H]5C4CC[C@@]4(C)C5C[C@@H]5OC6(CC[C@@](C)(CO[C@@H]7O[C@H](CO)[C@@H](O)[C@H](O)[C@H]7O)O6)[C@@H](C)[C@@H]54)C3)O[C@@H]2CO)[C@H](O)[C@H](O)[C@H]1O (some centres undefined) | -5.56% [at 6.55 µM] |
| COc1ccc(/C=C/C(=O)O[C@H]2[C@H](O[C@H]3[C@@H]4C=CO[C@@H](O[C@@H]5O[C@H](CO)[C@@H](O)[C@H](O)[C@H]5O)[C@@H]4[C@@]4(CO)O[C@@H]34)O[C@@H](C)[C@H](O)[C@H]2OC(C)=O)cc1 | -4.19% [at 25.3 µM] |
| COC(=O)C12C(=O)C(C)=C(O)C1(C)C(C)=CC1C3(CO)CCC(O)C(C)(C)C3CCC12C (centres undefined) | -1.84% [at 25.3 µM] |
| C=C1[C@H](OC(C)=O)[C@H]2[C@@H](OC(C)=O)[C@](C)(OC(C)=O)C[C@]2(OC(C)=O)C(=O)[C@H](C)/C=C/C(C)(C)C(=O)[C@H](OC(=O)C(C)C)[C@H]1OC(C)=O | 14.3% [at 25.3 µM] |
| COC(=O)N(C)c1c(N)nc(-c2nn(Cc3ccccc3F)c3ncccc23)nc1N | 8.85% |
| C=C1C[C@]23C[C@H]1CC[C@H]2[C@@]1(C)CCC[C@@]2(C)C(=O)O[C@@H]([C@@H]3O)[C@@H]12 | 16.8% [at 38.5 µM] |
| CC(O)CCC1C(CO[C@@H]2O[C@H](CO)[C@@H](O)[C@H](O)[C@H]2O)CC(O)CC1(C)C (some centres undefined) | 4.56% [at 38.5 µM] |
| CC1=C2C[C@H]3O[C@@]3(C)CCC3O[C@@]3(C)C[C@@]2(O)OC1=O (some centres undefined) | -1.24% |
| O=C(O)Cc1cn(C2OCC(O)C(O)C2O[C@@H]2O[C@H](CO)[C@@H](O)[C@H](O)[C@H]2O)c2ccccc12 (some centres undefined) | 1.5% [at 25.3 µM] |
| CC(C)C(C#N)O[C@@H]1O[C@H](CO[C@@H]2O[C@@H](C)[C@H](O)[C@@H](O)[C@H]2O)[C@@H](O)[C@H](O)[C@H]1O (some centres undefined) | -3.94% [at 25.3 µM] |
| COC1CC(OC2CCC3(C)C(=CCC4C3C(OC(C)=O)C(OC(=O)/C=C/c3ccccc3)C3(C)C(C(C)O)CCC43O)C2)OC(C)C1OC1CC(OC)C(OC2OC(C)C(OC3OC(CO)C(O)C(O)C3O)C(OC)C2O)C(C)O1 (centres undefined) | -8.61% [at 6.55 µM] |
| C=C1C(O)CC2C(C(=O)O)=COC(O[C@@H]3O[C@H](COC(=O)/C=C/c4ccc(O)cc4)[C@@H](O)[C@H](O)[C@H]3O)C12 (some centres undefined) | -9.29% [at 25.3 µM] |
| CC(=O)O[C@H]1CC[C@H](C)[C@@]2(C)[C@H](OC(C)=O)c3c(C)coc3C(=O)[C@H]12 | 18.9% [at 38.5 µM] |
